In PubChem BioAssay AID1159580 (chemical genetic matrix, 2015):
Where “and” joins values, the source holds several entries; their conditions need not be identical. Identical values can stand only once. About 2,000 (36%) of roughly 5,500 compounds were called active. About 18% were inconclusive and are not listed. Cut-off read from the data, not from the text of the source: active = normalized growth mostly below about 0.91 (no sharp cut-off); inconclusive = no clear call, values can overlap the other calls; inactive = mostly above about 0.92. This is one part of the list.

Experiment: chemical genetic growth profiling, strain panel (AID 1159580);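 note: tested at 20 µM; growth read once vehicle control cultures reached saturation at 30 °C; 1 = growth at the plate median or of vehicle wells; lower values mean less growth of the strain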
Settings: S. cerevisiae deletion strains, growth OD

CCCCOC(=O)c1ccc(N)cc1
normalized growth (locus YAL013W, strain DEP1, stronger effect = lower value): 0.974 (inactive) | normalized growth (locus YAL021C, strain ccr4, stronger effect = lower value): 0.909 (inactive) | normalized growth (locus YAL026C, strain drs2, stronger effect = lower value): 0.603 (active) | normalized growth (locus YAL030W, strain snc1, stronger effect = lower value): 0.908 (active) | normalized growth (locus YBL061C, strain skt5, stronger effect = lower value): 0.71 (active) | normalized growth (locus YBR009C, strain hhf1, stronger effect = lower value): 0.849 (active) | normalized growth (locus YBR021W, strain FUR4, stronger effect = lower value): 0.948 (inactive) | normalized growth (locus YBR023C, strain chs3, stronger effect = lower value): 0.729 (active) | normalized growth (locus YBR171W, strain sec66, stronger effect = lower value): 0.884 (active) | normalized growth (locus YBR229C, strain ROT2, stronger effect = lower value): 0.993 (inactive) | normalized growth (locus YBR231C, strain swc5, stronger effect = lower value): 0.821 (active) | normalized growth (locus YBR279W, strain paf1, stronger effect = lower value): 0.897 (active) | normalized growth (locus YCL011C, strain gbp2, stronger effect = lower value): 0.891 (active) | normalized growth (locus YCL016C, strain dcc1, stronger effect = lower value): 0.86 (active) | normalized growth (locus YCL029C, strain bik1, stronger effect = lower value): 0.948 (inactive) | normalized growth (locus YCL069W, strain vba3, stronger effect = lower value): 0.886 (active) | normalized growth (locus YCR088W, strain abp1, stronger effect = lower value): 0.862 (active) | normalized growth (locus YDL005C, strain med2, stronger effect = lower value): 0.949 (inactive) | normalized growth (locus YDL035C, strain GPR1, stronger effect = lower value): 0.951 (inactive) | normalized growth (locus YDL040C, strain nat1, stronger effect = lower value): 0.932 (active) | normalized growth (locus YDL074C, strain BRE1, stronger effect = lower value): 0.869 (inactive) | normalized growth (locus YDL101C, strain DUN1, stronger effect = lower value): 0.975 (inactive) | normalized growth (locus YDL134C, strain PPH21, stronger effect = lower value): 0.969 (inactive) | normalized growth (locus YDL185W, strain tfp1, stronger effect = lower value): 0.959 (inactive) | normalized growth (locus YDL192W, strain arf1, stronger effect = lower value): 0.886 (active) | normalized growth (locus YDR001C, strain nth1, stronger effect = lower value): 0.904 (active) | normalized growth (locus YDR069C, strain doa4, stronger effect = lower value): 0.916 (inactive) | normalized growth (locus YDR101C, strain arx1, stronger effect = lower value): 0.898 (active) | normalized growth (locus YDR137W, strain rgp1, stronger effect = lower value): 0.453 (active) | normalized growth (locus YDR150W, strain NUM1, stronger effect = lower value): 0.988 (inactive) | normalized growth (locus YDR159W, strain sac3, stronger effect = lower value): 0.751 (active) | normalized growth (locus YDR162C, strain NBP2, stronger effect = lower value): 0.801 (active) | normalized growth (locus YDR195W, strain ref2): 1.14 (inactive) | normalized growth (locus YDR297W, strain sur2, stronger effect = lower value): 0.92 (active) | normalized growth (locus YDR318W, strain mcm21, stronger effect = lower value): 0.897 (active) | normalized growth (locus YDR334W, strain swr1, stronger effect = lower value): 0.914 (inactive) | normalized growth (locus YDR335W, strain msn5, stronger effect = lower value): 0.858 (active) | normalized growth (locus YDR388W, stronger effect = lower value): 0.911 (active) | normalized growth (locus YDR392W, strain spt3, stronger effect = lower value): 0.484 (active) | normalized growth (locus YDR502C, strain sam2, stronger effect = lower value): 0.911 (active) | normalized growth (locus YEL003W, strain gim4, stronger effect = lower value): 0.888 (active) | normalized growth (locus YEL037C, strain rad23, stronger effect = lower value): 0.928 (inactive) | normalized growth (locus YEL061C, strain CIN8 (second series), stronger effect = lower value): 0.895 (active) | normalized growth (locus YEL061C, strain CIN8, stronger effect = lower value): 0.974 (inactive) | normalized growth (locus YER015W, strain faa2, stronger effect = lower value): 0.864 (active) | normalized growth (locus YER016W, strain bim1, stronger effect = lower value): 0.877 (active) | normalized growth (locus YER110C, stronger effect = lower value): 0.922 (inactive) | normalized growth (locus YER111C, strain swi4, stronger effect = lower value): 0.896 (active) | normalized growth (locus YER155C, strain BEM2 (second series), stronger effect = lower value): 0.203 (active) | normalized growth (locus YER155C, strain BEM2, stronger effect = lower value): 0.969 (inactive) | normalized growth (locus YER167W, strain BCK2, stronger effect = lower value): 0.906 (inactive) | normalized growth (locus YFR010W, strain ubp6, stronger effect = lower value): 0.924 (inactive) | normalized growth (locus YGL078C, strain dbp3, stronger effect = lower value): 0.96 (inactive) | normalized growth (locus YGL086W, strain mad1, stronger effect = lower value): 0.927 (active) | normalized growth (locus YGL167C, strain pmr1, stronger effect = lower value): 0.927 (inactive) | normalized growth (locus YGL173C, strain kem1, stronger effect = lower value): 0.876 (active) | normalized growth (locus YGL227W, strain vid30, stronger effect = lower value): 0.893 (active) | normalized growth (locus YGL240W, strain doc1, stronger effect = lower value): 0.666 (active) | normalized growth (locus YGL248W, strain PDE1, stronger effect = lower value): 0.996 (inactive) | normalized growth (locus YGL253W, strain hxk2, stronger effect = lower value): 0.869 (active) | normalized growth (locus YGR078C, strain PAC10, stronger effect = lower value): 0.89 (inactive) | normalized growth (locus YGR135W, strain pre9, stronger effect = lower value): 0.865 (active) | normalized growth (locus YGR229C, strain SMI1, stronger effect = lower value): 0.608 (active) | normalized growth (locus YGR252W, strain gcn5, stronger effect = lower value): 0.743 (active) | normalized growth (locus YHR013C, strain ard1, stronger effect = lower value): 0.856 (inactive) | normalized growth (locus YHR027C, strain rpn1, stronger effect = lower value): 0.908 (active) | normalized growth (locus YHR030C, strain SLT2, stronger effect = lower value): 0.637 (active) and 0.942 (inactive) | normalized growth (locus YHR079C, strain IRE1 (second series), stronger effect = lower value): 0.935 (inactive) | normalized growth (locus YHR079C, strain IRE1, stronger effect = lower value): 0.993 (inactive) | normalized growth (locus YHR094C, strain hxt1, stronger effect = lower value): 0.961 (inactive) | normalized growth (locus YHR129C, strain ARP1, stronger effect = lower value): 0.984 (inactive) | normalized growth (locus YHR142W, strain chs7, stronger effect = lower value): 0.495 (active) | normalized growth (locus YHR200W, strain rpn10, stronger effect = lower value): 0.933 (inactive) | normalized growth (locus YIL066C, strain RNR3, stronger effect = lower value): 0.925 (inactive) | normalized growth (locus YIL073C, strain SPO22, stronger effect = lower value): 0.85 (inactive) | normalized growth (locus YIL125W, strain kgd1, stronger effect = lower value): 0.967 (inactive) | normalized growth (locus YIR030C, strain dcg1, stronger effect = lower value): 0.946 (inactive) | normalized growth (locus YJL092W, strain hpr5, stronger effect = lower value): 0.872 (active) | normalized growth (locus YJL095W, strain BCK1 (second series), stronger effect = lower value): 0.278 (active) | normalized growth (locus YJL095W, strain BCK1, stronger effect = lower value): 0.511 (active) and 0.971 (inactive) | normalized growth (locus YJL115W, strain asf1, stronger effect = lower value): 0.907 (inactive) | normalized growth (locus YJL129C, strain trk1, stronger effect = lower value): 0.769 (active) | normalized growth (locus YJL134W, strain LCB3, stronger effect = lower value): 0.985 (inactive) | normalized growth (locus YJL154C, strain vps35, stronger effect = lower value): 0.906 (active) | normalized growth (locus YJL164C, strain tpk1, stronger effect = lower value): 0.871 (active) | normalized growth (locus YJL166W, strain qcr8, stronger effect = lower value): 0.825 (active) | normalized growth (locus YJL168C, strain set2, stronger effect = lower value): 0.953 (inactive) | normalized growth (locus YJL187C, strain SWE1 (second series), stronger effect = lower value): 0.93 (inactive) | normalized growth (locus YJL187C, strain SWE1, stronger effect = lower value): 0.919 (active) | normalized growth (locus YJR043C, strain POL32, stronger effect = lower value): 0.871 (inactive) | normalized growth (locus YJR066W, strain TOR1, stronger effect = lower value): 0.949 (inactive)
